Molecules are shown by their SMILES. Values joined by “and” are separate entries in the source; they are usually repeats but may differ in a detail not shown here. Identical values can stand only once. This is part of a sample that, as a whole, favours compounds with a hit. Of some 83,000 tested, about 20% had one in any assay.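 A percent growth of 40 corresponds to 60% growth inhibition; 0 means no net growth; -100 means all cells died. Active threshold: below 10.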 Active and inactive are the calls of the source.

What all share (test): NCI-60 one-dose screen, 48 h (100 = growth as untreated, 0 = no growth, -100 = all killed)
The subject of one test is SK-MEL-2 melanoma. To be noted: 10 µM.
The test system of the next test is EKVX NSCLC. The following applies: 10 µM.
The next test concerns SN12C renal. To be noted: 10 µM.
The next test deals with UO-31 renal. The following applies: 10 µM.
Another test relates to ACHN renal. To be noted: 10 µM.
A further test concerns CAKI-1 renal. To be noted: 10 µM.
For another test, the system named is A498 renal. To be noted: 10 µM.
Another test concerns CCRF-CEM leukemia. The following applies: 10 µM.
For the next test, the system named is MOLT-4 leukemia. The following applies: 10 µM.
The subject of the next test is SR leukemia. The following applies: 10 µM unless noted.
The next test relates to RPMI-8226 leukemia. To be noted: 10 µM.
The test system of a further test is OVCAR-8 ovarian. The following applies: 10 µM.
A further test has as its system OVCAR-5 ovarian. The following applies: 10 µM.
Another test has as its system OVCAR-4 ovarian. To be noted: 10 µM.
The test system of another test is SK-OV-3 ovarian. To be noted: 10 µM.
Another test concerns IGROV1 ovarian. To be noted: 10 µM.
The subject of a further test is HS 578T breast. The following applies: 10 µM.
A further test deals with NCI/ADR-RES ovarian. To be noted: 10 µM.
A further test deals with OVCAR-3 ovarian. To be noted: 10 µM.

`CC[N+](CC)=c1ccc2nc3c(cc(N)c4ccccc43)oc-2c1`: the growth in the test with SK-MEL-2 melanoma was -75.1% (active); in the test on EKVX NSCLC, -66.6% (active); in the test on SN12C renal it was -40.8% (active); in the test on UO-31 renal, -56.7% (active); in the test on ACHN renal, -77.6% (active); in the test with CAKI-1 renal, -79% (active). Further, the growth in the test on A498 renal was -76.4% (active); with CCRF-CEM leukemia, 19.8% (inactive); with MOLT-4 leukemia it was -44.4% (active); in the test with SR leukemia, -47.2% (active); in the test on RPMI-8226 leukemia, 10.2% (inactive); in the test on OVCAR-8 ovarian it was -28.4% (active). The growth was -81.7% (active) in the test on OVCAR-5 ovarian; -42.6% (active) in the test on OVCAR-4 ovarian; -72.7% (active) in the test on SK-OV-3 ovarian; -42.2% (active) with IGROV1 ovarian; -26.2% (active) in the test on HS 578T breast; -62.2% (active) with NCI/ADR-RES ovarian.

`O=C1NC(=O)c2cc([N+](=O)[O-])ccc21`: the growth was 107% (inactive) in the test on SK-MEL-2 melanoma; 103% (inactive) in the test with EKVX NSCLC; 101% (inactive) with SN12C renal; 85.5% (inactive) in the test on UO-31 renal; 103% (inactive) in the test on ACHN renal; 86.4% (inactive) with CAKI-1 renal. For the same compound, the growth in the test on A498 renal is 99.2% (inactive); in the test with CCRF-CEM leukemia it was 45.3% (inactive); with MOLT-4 leukemia, 96.9% (inactive); in the test on SR leukemia, 95.3% (inactive); in the test with RPMI-8226 leukemia, 71.2% (inactive); in the test with OVCAR-8 ovarian, 94.4% (inactive). In addition, the growth with OVCAR-5 ovarian was 101% (inactive); with OVCAR-4 ovarian, 117% (inactive); in the test with SK-OV-3 ovarian, 105% (inactive); with IGROV1 ovarian, 103% (inactive); in the test with OVCAR-3 ovarian, 110% (inactive); in the test on HS 578T breast, 127% (inactive). For the same compound, in the test with NCI/ADR-RES ovarian, the growth is 113% (inactive).

As to `OCC1OC(n2cnc3c(=S)nc[nH]c32)C(O)C1O` (centres undefined), the growth was 100% (inactive) and 57.6% (inactive) in the test with SK-MEL-2 melanoma; 106% (inactive) and 119% (inactive) in the test on EKVX NSCLC; 95.1% (inactive) and 82.5% (inactive) in the test with SN12C renal; 93.9% (inactive) and 50.5% (inactive) in the test on UO-31 renal; 103% (inactive) and 32.9% (inactive) in the test with ACHN renal; 104% (inactive) and 18% (inactive) with CAKI-1 renal. The growth in the test with A498 renal is 105% (inactive) and 119% (inactive); in the test with CCRF-CEM leukemia it was 107% (inactive) and 32.7% (inactive); with MOLT-4 leukemia, 120% (inactive) and 35.7% (inactive); in the test with SR leukemia, 112% (inactive) and 37.9% (inactive); in the test with RPMI-8226 leukemia, 108% (inactive) and 31.6% (inactive); with OVCAR-8 ovarian, 47.3% (inactive). Further, the growth is 57% (inactive) and 85.1% (inactive) in the test with OVCAR-5 ovarian; 91.5% (inactive) and 46.9% (inactive) in the test with OVCAR-4 ovarian; 113% (inactive) in the test with SK-OV-3 ovarian; 85.4% (inactive) in the test on IGROV1 ovarian; 113% (inactive) and 47% (inactive) with OVCAR-3 ovarian; 89.5% (inactive) and 62.7% (inactive) in the test with HS 578T breast. Also, the growth in the test with NCI/ADR-RES ovarian is 102% (inactive) and 46.5% (inactive).

For the compound `COC(=O)C1=COC(C)C2C[n+]3ccc4c([nH]c5ccccc54)c3CC12` (centres undefined), the growth is 103% (inactive) and 85.1% (inactive) in the test with SK-MEL-2 melanoma; 102% (inactive) and 93% (inactive) in the test on EKVX NSCLC; 95.9% (inactive) and 78.7% (inactive) in the test with SN12C renal; 79.1% (inactive) and 73.4% (inactive) in the test on UO-31 renal; 99.7% (inactive) and 88.9% (inactive) with ACHN renal; 101% (inactive) and 94.4% (inactive) with CAKI-1 renal. For the same compound, the growth in the test on A498 renal is 72.8% (inactive) and 94.7% (inactive); with CCRF-CEM leukemia, 97.4% (inactive) and 104% (inactive); with MOLT-4 leukemia, 98.8% (inactive) and 94.3% (inactive); in the test with SR leukemia, 104% (inactive) and 99.4% (inactive); with RPMI-8226 leukemia it was 93.9% (inactive) and 95.8% (inactive); in the test on OVCAR-8 ovarian, 107% (inactive) and 89.8% (inactive). Also, the growth is 105% (inactive) and 94.7% (inactive) in the test with OVCAR-5 ovarian; 100% (inactive) and 108% (inactive) with OVCAR-4 ovarian; 114% (inactive) and 83.8% (inactive) in the test with SK-OV-3 ovarian; 103% (inactive) and 82.5% (inactive) with IGROV1 ovarian; 104% (inactive) and 97.4% (inactive) in the test on OVCAR-3 ovarian; 111% (inactive) and 79.6% (inactive) in the test with HS 578T breast. For the same compound, the growth in the test on NCI/ADR-RES ovarian was 108% (inactive) and 102% (inactive).

Turning to `CCCCCCCCCCCCSC(=NC)NC`, the growth in the test on SK-MEL-2 melanoma is 79.2% (inactive) and 95.8% (inactive); in the test with EKVX NSCLC, 71.1% (inactive); with SN12C renal, 39.4% (inactive) and 60.4% (inactive); with UO-31 renal, 35.2% (inactive) and 49.6% (inactive); with ACHN renal it was 43% (inactive) and 86.4% (inactive); in the test with CAKI-1 renal, 45.8% (inactive) and 73.6% (inactive). Moreover, the growth in the test with A498 renal was 72.3% (inactive); with CCRF-CEM leukemia, 23.7% (inactive); in the test with MOLT-4 leukemia, 1.27% (active) and 19.1% (inactive); with SR leukemia, -4.45% (active) and -23.7% (active); in the test on RPMI-8226 leukemia, -6.03% (active) and 23.3% (inactive); in the test on OVCAR-8 ovarian, 62.1% (inactive) and 82% (inactive). The growth is 57.5% (inactive) and 84.1% (inactive) in the test on OVCAR-5 ovarian; 31.3% (inactive) and 71.2% (inactive) with OVCAR-4 ovarian; 51% (inactive) and 79.1% (inactive) in the test with SK-OV-3 ovarian; 20.3% (inactive) and 66.7% (inactive) in the test on IGROV1 ovarian; 81.4% (inactive) and 93.2% (inactive) in the test with HS 578T breast; 47.4% (inactive) and 69.1% (inactive) with NCI/ADR-RES ovarian.

With `O=C1C=CC(=CC=C2C=CN(CCCCCCCCCCCO)C=C2)C=C1`, the growth is 33.5% (inactive) in the test with SK-MEL-2 melanoma; 26.3% (inactive) in the test on EKVX NSCLC; 10.4% (inactive) in the test on SN12C renal; 90.9% (inactive) with ACHN renal; 90.4% (inactive) in the test on CAKI-1 renal; 95.1% (inactive) with A498 renal. Also, the growth in the test with CCRF-CEM leukemia was 29.5% (inactive); in the test on MOLT-4 leukemia, 41.9% (inactive); with RPMI-8226 leukemia it was 11.9% (inactive); with OVCAR-8 ovarian, 22.7% (inactive); in the test on OVCAR-5 ovarian, 55.4% (inactive); in the test on OVCAR-4 ovarian it was 35.4% (inactive). Besides, the growth in the test on SK-OV-3 ovarian was 45.4% (inactive); in the test with IGROV1 ovarian it was 41.2% (inactive); in the test on HS 578T breast it was 35.6% (inactive); in the test on NCI/ADR-RES ovarian, 104% (inactive).

Take `C[n+]1c2cc(N)ccc2cc2ccc(N)cc21`: the growth in the test with EKVX NSCLC was -23.9% (active) and 5.67% (active) and -26.5% (active); with ACHN renal it was 6.76% (active) [middle of 4 runs]; in the test on CAKI-1 renal, -22.5% (active) and 9.14% (active); in the test with CCRF-CEM leukemia, 17.7% (inactive) [middle of 4 runs]; with MOLT-4 leukemia, 9.49% (active) [middle of 4 runs]; with SR leukemia it was 5.82% (active) and 0.679% (active) and -0.456% (active). Moreover, the growth in the test on OVCAR-5 ovarian was -5.86% (active) and 16.3% (inactive) and -3.49% (active); with SK-OV-3 ovarian, 3.68% (active) [middle of 4 runs]; with IGROV1 ovarian, 16.7% (inactive) and 36.3% (inactive) and 12.2% (inactive); with NCI/ADR-RES ovarian, 18.2% (inactive) [middle of 4 runs].

The values are drawn from PubChem BioAssay (NCI).
